# For part of these data: Potency and affinity values are given separately. Active and inactive are the calls of the source. Where a call stands in place of a potency, no number is given. The rule behind the calls is not given here.
# Conditions: Ebola virus entry assay, green fluorescence channel
row,Compound,efficacy
1,CCOC(=O)c1cnc2c(cnn2CC)c1NN=C(C)C,-8.64% (inactive)
2,Cc1c(I)c(=O)n(-c2ccccc2)n1C,-23.5% (inactive)
3,Cc1ncc([N+](=O)[O-])n1CC(O)CCl (stereo not drawn),-16.3% (inactive)
4,NC(=O)c1ncn([C@@H]2O[C@H](CO)[C@@H](O)[C@H]2O)c1O,-21.3% (inactive)
5,O=C(CN1CCNCC1)NC1CCCCC1,48.3% (inactive)
6,CC(NN)c1ccccc1 (stereo not drawn),-30% (inactive)
7,Cc1nc(-c2ccc(Cl)cc2)oc1COC(C)(C)C(=O)O,-18.2% (inactive)
8,CN(C)CCOC(=O)COc1ccc(Cl)cc1,14.4% (inactive)
9,CC(C)(C)NCC(O)c1cc(Cl)c(N)c(C(F)(F)F)c1 (stereo not drawn),12.5% (inactive)
10,Nc1nc(-c2ccccc2)c(Br)c(=O)[nH]1,-17% (inactive)
11,CCn1nc(C(=O)O)c(=O)c2cc3c(cc21)OCO3,37.2% (inactive)
12,CCN1CCN(C(=O)N[C@@H](C(=O)N[C@@H]2C(=O)N3[C@@H]2SC(C)(C)[C@H]3C(=O)O)c2ccccc2)C(=O)C1=O,-32.7% (inactive)
13,CC(C)(C)c1cc(C=O)cc(C(C)(C)C)c1O,23.6% (inactive)
14,O=C(c1ccccc1)C(O)c1ccccc1 (stereo not drawn),17.3% (inactive)
15,O=C1OC2(c3ccccc31)c1cc(Br)c(O)c(Br)c1Oc1c2cc(Br)c(O)c1Br,23.8% (inactive)
16,Nc1ccc(S(=O)(=O)NC(=O)c2ccccc2)cc1,-38.1% (inactive)
17,Cc1c(NC(C)C)c(=O)n(-c2ccccc2)n1C,-14.1% (inactive)
18,NS(=O)(=O)c1cc2c(cc1Cl)NC(CC1CCCC1)NS2(=O)=O (stereo not drawn),19% (inactive)
19,Nc1ccc(S(=O)(=O)NCc2ccccc2)cc1,27.6% (inactive)
20,CC1(C)OC(=O)NC1=O,15.4% (inactive)

row,Compound,efficacy
1,O=C(CCOCCOCCOCCOCCC(=O)Nc1c(I)cc(I)c(C(=O)O)c1I)Nc1c(I)cc(I)c(C(=O)O)c1I,-16.9% (inactive)
2,CCCCCCCCCCCCSCCOCCO,-41.3% (inactive)
3,C[N+](C)(CCOc1ccccc1)Cc1cccs1,-18.5% (inactive)
4,O=c1c(C2CC(c3ccc(-c4ccc(Br)cc4)cc3)Cc3ccccc32)c(O)sc2ccccc12 (stereo not drawn),37.1% (inactive)
5,NC(=O)N[C@@H](CCC(=O)O)C(=O)O,-11.5% (inactive)
6,Cc1ccc(C(C)C)c(O)c1,-16.9% (inactive)
7,CC(C)(C)NC[C@H](O)COc1nsnc1N1CCOCC1,15.5% (inactive)
8,O=c1[nH]c(=O)n([C@H]2C[C@H](O)[C@@H](CO)O2)cc1Br,-9.16% (inactive)
9,COCCOCC(OC)OC,16.2% (inactive)
10,CC(C)NNC(=O)c1ccncc1,-20.5% (inactive)
11,O=C1c2ccccc2C(=O)c2c1ccc(O)c2O,-18.6% (inactive)
12,OC[C@H]1O[C@@H](Oc2ccc(O)cc2)[C@H](O)[C@@H](O)[C@@H]1O,-11.6% (inactive)
13,CN(C)CCOC(=O)C(c1ccccc1)C1(O)CCCC1 (stereo not drawn),15.2% (inactive)
14,COc1ccc2c(c1)c(CC(=O)OC/C=C(\C)CC/C=C(\C)CCC=C(C)C)c(C)n2C(=O)c1ccc(Cl)cc1,62.6% (inactive)
15,CCC(C(=O)NC(=O)NC(C)=O)c1ccccc1 (stereo not drawn),-14.5% (inactive)
16,O=C1c2c(O)cccc2Cc2cccc(O)c21,-17.8% (inactive)
17,COc1cc2c(cc1OC)CN(C(=O)[C@H](C)N[C@@H](CCc1ccccc1)C(=O)O)[C@H](C(=O)O)C2,-27.9% (inactive)
18,O=C(O)c1cc(-c2ccccc2)nc2ccccc12,-14.9% (inactive)
19,COc1ccccc1N1CCN(CCCCNC(=O)c2ccc(-c3ccc(C(C)=O)cc3)cc2)CC1,25.2% (inactive)

# Conditions: Ebola virus entry assay, ratio channel
row,Compound,outcome
1,CCOC(=O)c1cnc2c(cnn2CC)c1NN=C(C)C,inactive
2,Cc1c(I)c(=O)n(-c2ccccc2)n1C,inactive
3,Cc1ncc([N+](=O)[O-])n1CC(O)CCl (stereo not drawn),inactive
4,NC(=O)c1ncn([C@@H]2O[C@H](CO)[C@@H](O)[C@H]2O)c1O,inactive
5,O=C(CN1CCNCC1)NC1CCCCC1,inactive
6,CC(NN)c1ccccc1 (stereo not drawn),inactive
7,Cc1nc(-c2ccc(Cl)cc2)oc1COC(C)(C)C(=O)O,inactive
8,CN(C)CCOC(=O)COc1ccc(Cl)cc1,inactive
9,CC(C)(C)NCC(O)c1cc(Cl)c(N)c(C(F)(F)F)c1 (stereo not drawn),inactive
10,Nc1nc(-c2ccccc2)c(Br)c(=O)[nH]1,inactive
11,CCn1nc(C(=O)O)c(=O)c2cc3c(cc21)OCO3,inactive
12,CCN1CCN(C(=O)N[C@@H](C(=O)N[C@@H]2C(=O)N3[C@@H]2SC(C)(C)[C@H]3C(=O)O)c2ccccc2)C(=O)C1=O,inactive
13,CC(C)(C)c1cc(C=O)cc(C(C)(C)C)c1O,inactive
14,O=C(c1ccccc1)C(O)c1ccccc1 (stereo not drawn),inactive
15,O=C1OC2(c3ccccc31)c1cc(Br)c(O)c(Br)c1Oc1c2cc(Br)c(O)c1Br,inactive
16,Nc1ccc(S(=O)(=O)NC(=O)c2ccccc2)cc1,inactive
17,Cc1c(NC(C)C)c(=O)n(-c2ccccc2)n1C,inactive
18,NS(=O)(=O)c1cc2c(cc1Cl)NC(CC1CCCC1)NS2(=O)=O (stereo not drawn),inactive
19,Nc1ccc(S(=O)(=O)NCc2ccccc2)cc1,inactive
20,CC1(C)OC(=O)NC1=O,inactive

row,Compound,outcome
1,O=C(CCOCCOCCOCCOCCC(=O)Nc1c(I)cc(I)c(C(=O)O)c1I)Nc1c(I)cc(I)c(C(=O)O)c1I,inactive
2,CCCCCCCCCCCCSCCOCCO,inactive
3,C[N+](C)(CCOc1ccccc1)Cc1cccs1,inactive
4,O=c1c(C2CC(c3ccc(-c4ccc(Br)cc4)cc3)Cc3ccccc32)c(O)sc2ccccc12 (stereo not drawn),inactive
5,NC(=O)N[C@@H](CCC(=O)O)C(=O)O,inactive
6,Cc1ccc(C(C)C)c(O)c1,inactive
7,CC(C)(C)NC[C@H](O)COc1nsnc1N1CCOCC1,inactive
8,O=c1[nH]c(=O)n([C@H]2C[C@H](O)[C@@H](CO)O2)cc1Br,inactive
9,COCCOCC(OC)OC,inactive
10,CC(C)NNC(=O)c1ccncc1,inactive
11,O=C1c2ccccc2C(=O)c2c1ccc(O)c2O,inactive
12,OC[C@H]1O[C@@H](Oc2ccc(O)cc2)[C@H](O)[C@@H](O)[C@@H]1O,inactive
13,CN(C)CCOC(=O)C(c1ccccc1)C1(O)CCCC1 (stereo not drawn),inactive
14,COc1ccc2c(c1)c(CC(=O)OC/C=C(\C)CC/C=C(\C)CCC=C(C)C)c(C)n2C(=O)c1ccc(Cl)cc1,inactive
15,CCC(C(=O)NC(=O)NC(C)=O)c1ccccc1 (stereo not drawn),inactive
16,O=C1c2c(O)cccc2Cc2cccc(O)c21,inactive
17,COc1cc2c(cc1OC)CN(C(=O)[C@H](C)N[C@@H](CCc1ccccc1)C(=O)O)[C@H](C(=O)O)C2,inactive
18,O=C(O)c1cc(-c2ccccc2)nc2ccccc12,inactive
19,COc1ccccc1N1CCN(CCCCNC(=O)c2ccc(-c3ccc(C(C)=O)cc3)cc2)CC1,inactive

# Source: PubChem BioAssay (NCATS)
